Fh CTSL1 inh: Fasciola hepatica cathepsin L1 inhibitors, primary screen, counter-screen for PFM18AAP inhibitor project, biochemical, QFRET, fluorogenic peptide substrate | recombinant F. hepatica cathepsin L1, Z-Leu-Arg-MCA fluorescence | AID 1906, 2009 | actives 0.49% (n = 300,000) | inhibition, % at 5.96 µM;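 active means inhibition above the mean of all tested compounds plus 3 SD, set per screening campaign, cut at about 17% in these data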;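 further: 0% = plate median of test compound wells and 100% = 1 µM Z-Phe-Ala-diazomethylketone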
HDAC3 inhib: HDAC3 deacetylase inhibitors, primary screen, biochemical, fluorescence, cell-free homogeneous; inhibition, % at 8.3 µM; Histone deacetylase 3 (Homo sapiens), O15379; recombinant HDAC3, fluorogenic peptide/trypsin coupled; actives 0.15% (n = 320,000); in the data active means inhibition above about 26%, passing the limit was not always enough
LANA-H2B inh: blockers of LANA interaction with H2A/H2B – biochemical, FP readout, HTS, primary screen. cell-free LANA-H2A/H2B peptide, fluorescence polarization. inhibition, % (no concentration beside the values). Protein LANA1 (Human herpesvirus 8 type P (isolate GK18)), Q9QR71. AID 2629, 2010. actives 0.6% (n = 320,000); in the data active means inhibition mostly above about 10%, no sharp cut-off; inactive means mostly below about 6.7%
m5-HT2A agonist: mouse Htr2a agonists via beta-arrestin recruitment, primary screen, cell-based, luminescence; activation, % at 7.6 µM; CHO-K1 mHTR2A beta-arrestin complementation; percent of 30 µM serotonin response; AID 624169, 2012; actives 0.66% (n = 360,000);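 active means activation above a run cutoff, the mean activation of all tested compounds plus 3 SD, cut at about 14% in these data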;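 further: 0% = plate median of compound wells and 100% = 30 µM serotonin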
Target sequence (P35363 whole entry, looked up): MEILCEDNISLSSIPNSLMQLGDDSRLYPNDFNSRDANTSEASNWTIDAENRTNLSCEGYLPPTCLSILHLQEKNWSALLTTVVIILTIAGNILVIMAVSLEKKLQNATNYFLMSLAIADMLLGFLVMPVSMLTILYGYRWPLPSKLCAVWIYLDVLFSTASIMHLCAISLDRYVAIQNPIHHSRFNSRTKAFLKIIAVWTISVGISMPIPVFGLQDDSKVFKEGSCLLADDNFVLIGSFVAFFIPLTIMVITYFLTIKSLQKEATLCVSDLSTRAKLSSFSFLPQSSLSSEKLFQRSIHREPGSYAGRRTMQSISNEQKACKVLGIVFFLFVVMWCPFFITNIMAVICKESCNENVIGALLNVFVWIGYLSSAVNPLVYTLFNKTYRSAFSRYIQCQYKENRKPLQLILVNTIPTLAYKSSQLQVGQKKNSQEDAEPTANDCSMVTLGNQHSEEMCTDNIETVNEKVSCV
* = called active by the depositor; . = no result given. The list is not random: actives were taken first. Their share in the collection is about 1.7%.

SMILES | Fh CTSL1 inh | HDAC3 inhib | LANA-H2B inh | m5-HT2A agonist
CCc1cc2c(=O)oc(-c3ccccc3F)nc2s1 | 3 | 69* | -5 | 4
O=C(CSCc1cc(=O)[nH][nH]1)Nc1ccc(F)cc1 | -2 | 0 | 18* | 2
Cc1[nH]c(=O)[nH]c(=O)c1CSc1nnc([C@@H](NC(=O)OC(C)(C)C)C(C)C)o1 | 4 | -5 | 2 | 0
CCC[C@H]1CC(=O)C=C(c2ccsc2)ON1C(=O)OC(C)(C)C | . | . | . | -5
Cc1cc(C)nc(/N=c2/ssnc2Cl)c1 | 22* | 3 | 7 | -5
CC1CCN(C(=O)CSc2nc(N)c(NC(=O)c3ccccc3)c(=O)[nH]2)CC1 | 3 | -5 | 48* | 3
CC1CN(S(=O)(=O)c2cccc(C(=O)OCCOc3ccccc3)c2)CC(C)O1 (configuration not stated) | . | 9 | 2 | -9
O=C(COc1ccc(Cl)cc1)NNC(=O)c1ccncc1 | . | 2 | 39* | -3
C=CCC[C@@H](Cc1ccc(F)cc1)C(=O)OC[C@H](Cc1c[nH]c2ccccc12)NC(=O)[C@H](CC=C)CC(=O)NCCO | . | 32* | -1 | -2
Cc1c(C#N)c(N)c(C(=O)c2ccccc2)n1Cc1ccccc1 | 6 | 4 | -1 | 1
CCCNC(=O)Cn1c(=O)/c(=C\c2ccc(-c3cccc([N+](=O)[O-])c3)o2)s/c1=C\C(=O)C(C)(C)C | 18* | 2 | 1 | 5
CCN(CC)c1ccc(/C=N/NC(=O)CNC(=O)c2ccc3c(c2)OCCO3)cc1 | 4 | -60 | 8 | 7
C=CCn1c(O)c(N=NC(=O)c2cccnc2)c2cc(Br)ccc21 | -1 | 8 | -9 | 7
COCCn1c(SCC(=O)NNC(=O)c2ccccc2)nc2ccccc21 | . | 2 | -2 | -2
Cc1ccc(NC(=O)CCOc2ccccc2C)cc1C | 1 | -1 | -2 | 0
O=C(/C=C\c1ccc(-c2ccccc2)o1)c1ccccc1 | 66* | -5 | 0 | 1
OC(c1ccccc1)(c1nc(/C=C/c2ccc(C(F)(F)F)cc2)cs1)C(F)(F)F (configuration not stated) | . | . | . | 0
Cc1ccc(N2C(=O)N(CC(=O)Nc3ccc(C)cc3[N+](=O)[O-])C(=O)C2C)cc1 (configuration not stated) | 7 | -1 | 0 | -7
Cc1nc(N2CCOCC2)nc(Oc2ccccc2)c1[N+](=O)[O-] | 1 | -2 | -2 | 3
CC(=O)N(/N=C1\Sc2ccccc2C1=O)c1ccccc1C | 87* | 1 | -6 | 0
COc1ccc(C(=O)Nc2ccc3c(c2)C(=O)c2ccccc2C3=O)cc1OC | 5 | 0 | -1 | 1
CCOc1cc(C(=S)N2CCCC2)ccc1OCc1ccccc1 | 2 | 3 | 9.2* | -2
COc1cccc(OCC(O)CNC(=O)c2oc3ccc(C)cc3c2C)c1 (configuration not stated) | -1 | 5 | -4 | -2
C[C@@H]1CC2=C(C(=O)OC(C)(C)O2)[C@H](c2ccc(F)cc2)O1 | . | . | . | 1
COc1ccc(CCNC(=O)CS(=O)(=O)c2cn(CC(=O)N(C(C)C)C(C)C)c3ccccc23)cc1OC | 17* | 6 | 3 | -2
SMILES | Fh CTSL1 inh | HDAC3 inhib | LANA-H2B inh | m5-HT2A agonist
CCOC(=O)C(C)On1c(-c2cccc(Cl)c2)nc2ccc([N+](=O)[O-])cc21 (configuration not stated) | 0 | 3 | 51* | 1
COc1ccc(Cl)cc1S(=O)(=O)N1CCCc2ccccc21 | 4 | 4 | 4 | 0
O=C(COc1ccccc1)OCC(=O)c1ccc(S(=O)(=O)N2CCCCC2)cc1 | . | 2 | . | -6
Cc1ccc2c(c1)C(O)(CC(=O)c1ccc(C)s1)C(=O)N2 (configuration not stated) | 1 | 3 | 90* | 1
CC(OC(=O)c1nc(Cl)ccc1Cl)C(=O)c1ccccc1 (configuration not stated) | 1 | 5 | 1 | 2
CC(C)C(C)N(Cc1cccc(C(=O)O)c1)C(=O)c1ccc2ccccc2n1 (configuration not stated) | -1 | -10 | -3 | 1
O=C1C2C3C=CC(C3)C2S(=O)(=O)C2C3C=CC(C3)C12 (configuration not stated) | . | . | . | 0
Cc1cnc(CNC(=O)c2csc([C@H]3C[C@H](O)[C@@H](CO)O3)n2)cn1 | . | . | . | 6
Cc1ccc(S(=O)(=O)N2CCN(CCOc3cccc(C)c3)CC2)cc1 | . | 7 | 4 | -11
Cc1ccc(C2(C)NC(=O)N(CC(=O)N(Cc3ccccc3)C(C)(C)C)C2=O)cc1 (configuration not stated) | 1 | 1 | 17* | -2
COc1ccc(CN2CC(C(=O)NCCCN3CCOCC3)CC2=O)cc1 (configuration not stated) | 21* | 2 | 5 | 6
CC(=O)N1CCN(Cc2cc(=O)oc3ccccc23)CC1 | . | . | . | 2
COc1ccc(CCN2CC(C(=O)Nc3nnc(Cc4ccccc4)s3)CC2=O)cc1OC (configuration not stated) | . | 1 | 11* | 2
O=C(C[n+]1ccc(/C=N/O)cc1)NC1CCCCC1 | 3 | 1 | 17* | -5
COc1cc(S(=O)(=O)NCc2ccc3c(c2)OCO3)c(OC)cc1C | 0 | 0 | 3 | -2
COc1cc2c(cc1O)CC[n+]1cc3c(OC)c(OC)ccc3cc1-2 | 2 | 6 | -1 | -2
COc1ccc(C(=O)CN2CCN(S(=O)(=O)c3cccc([N+](=O)[O-])c3)CC2)cc1OC | 4 | 53* | 0 | 6
O=C(CNS(=O)(=O)c1ccccc1)N1CCN(Cc2ccccc2)CC1 | -1 | -5 | -5 | -3
C=CCOc1ccc(/C=C2\SC(=S)N(NS(=O)(=O)c3ccc(C)cc3)C2=O)cc1 | 0 | 15 | 1 | 2
Cc1cc(=O)oc2cc(OC(C)C(=O)NCC3CCCO3)ccc12 (configuration not stated) | -2 | -11 | 21* | 6
COc1ccc(CN(CCN(C)C)c2ccccn2)cc1 | -1 | -2 | -14 | -10
CCOC(=O)N1CCC(N2C(=O)c3ccccc3C2Nc2ccccc2C)CC1 (configuration not stated) | -1 | 4 | 7 | -4
O=C(NNC(=O)c1csc(-c2cnccc2C(F)(F)F)n1)c1ccc(C(F)(F)F)cc1 | 23* | 0 | -7 | -3
CCN(CC)C(=O)CC(c1ccc(F)cc1)c1ccco1 (configuration not stated) | 49* | 3 | -3 | 3
O=C1C(Cl)=C(Nc2ccccc2O)C(=O)N1c1ccccc1 | 73* | -2 | 3 | 0
CC(C)=NOc1cc(NC(=O)CCl)cc([N+](=O)[O-])c1 | 79* | 3 | -4 | 3
Cc1oc(=O)c(NC(=O)c2ccc(Cl)cc2)cc1C(=O)c1ccccc1 | 19* | -1 | -5 | 3

Source: PubChem BioAssay (several laboratories)
